From ChEMBL document CHEMBL3433997, “St. Jude Leishmania screening dataset” (2016)

How the values were obtained:
Format in all cases: functional
[1] = molecular target: Solute carrier family 2, facilitated glucose transporter member 1 (Homo sapiens) (UniProt P11166); assay: ST_JUDE_LEISH: Cytotoxicity at 2uM final concentration against transgenic Leishmania Mexicana promastigotes LmGLUT1 that are glucose transport deficient and complemented with the human glucose transporter GLUT1. Activity is measured by DNA content using SYBR green in vitro
Chain of Solute carrier family 2, facilitated glucose transporter member 1 (Homo sapiens) (P11166 whole entry): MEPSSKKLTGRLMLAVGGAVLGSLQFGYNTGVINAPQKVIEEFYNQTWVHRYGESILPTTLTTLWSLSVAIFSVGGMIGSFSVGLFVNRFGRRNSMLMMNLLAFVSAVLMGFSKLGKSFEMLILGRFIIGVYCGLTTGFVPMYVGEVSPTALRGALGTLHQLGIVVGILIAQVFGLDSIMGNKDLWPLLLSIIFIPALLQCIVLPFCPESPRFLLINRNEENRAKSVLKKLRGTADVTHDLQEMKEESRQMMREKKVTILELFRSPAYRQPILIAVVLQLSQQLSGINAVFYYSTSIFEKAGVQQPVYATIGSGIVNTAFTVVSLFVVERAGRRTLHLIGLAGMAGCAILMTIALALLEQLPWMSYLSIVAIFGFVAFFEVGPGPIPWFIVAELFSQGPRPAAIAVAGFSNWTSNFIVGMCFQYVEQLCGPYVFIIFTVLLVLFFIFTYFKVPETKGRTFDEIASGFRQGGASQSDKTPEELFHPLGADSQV

[2] = molecular target: Hexose transporter 1 (Plasmodium falciparum) (UniProt O97467); assay: ST_JUDE_LEISH: Cytotoxicity at 2uM final concentration against transgenic Leishmania Mexicana promastigotes LmPfHT that are glucose transport deficient and complemented with the Plasmodium falciparum hexose transporter. Activity is measured by DNA content using SYBR green in vitro
[3] = molecular target: Glucose transporter (Leishmania mexicana) (UniProt O61059); assay: ST_JUDE_LEISH: Cytotoxicity at 2uM final concentration against transgenic Leishmania Mexicana promastigotes LmGT2 that are glucose transport deficient and complemented with the L. Mexicana glucose transporter 2. Activity is measured by DNA content using SYBR green in vitro

Row | Compound | inhibition [1] [%] | inhibition [2] [%] | inhibition [3] [%]
1 | O=C(Nc1ccc(NC2=NCCN2)cc1)c1ccc(C(=O)Nc2ccc(NC3=NCCN3)cc2)cc1 | 17.6 | 18.1 | 6.75
2 | CC(=O)N[C@@H]1c2cc(C(C)=O)ccc2OC(C)(C)[C@@H]1O | -0.93 | -0.7 | -0.73
3 | CN1CCCN(Cc2cccc(-c3cccc(NC(=O)c4cccc(C#N)c4)c3)c2)CC1 | 12.8 | 11.4 | 10.3
4 | COc1cc2nc(NCc3ccc(S(N)(=O)=O)cc3)nc(Nc3ccc(Oc4ccccc4)cc3)c2cc1OC | 4.15 | 4.39 | 3.67
5 | O=C(Nc1ccc(CN2CCN(S(=O)(=O)c3ccc(Cl)s3)CC2)cc1)c1cccs1 | 8.13 | 7.45 | 5.63
6 | COc1ccc(-c2csc(N(CCCN(C)C)C(=O)c3cc4c(C)nn(-c5ccccc5)c4s3)n2)cc1 | 0.66 | -0.63 | 2.84
7 | Cc1[nH]c(C)c(-c2ccc(OCc3ccc(F)cc3)cc2)c(=O)c1Cl | -0.65 | -0.27 | -1.77
8 | COc1cc(C(=O)NCCCN2CCN(c3cc(Cl)ccc3OC)CC2)ccc1-c1nc2cc(Cl)c(Cl)cc2[nH]1 | 6.79 | 6.15 | 5.03
9 | CCCCCN1CCCN(Cc2cccc(NC(=O)c3cc4ccccc4s3)c2)CC1 | 1.99 | 1.5 | 3.66
10 | COc1cccc2cc(C(=O)N[C@@H](CC(C)C)C(=O)N[C@H](/C=N/NC(=O)Cc3cccnc3)CCc3ccccc3)oc12 | 3.03 | 5.36 | 1.75
11 | Cc1cc(NCCC(=O)Nc2ccccc2)nc(NCCc2cccnc2)n1 | 0.51 | 2.33 | 1.5
12 | COc1cc2c(cc1OCCN1CCC(N3CCCCC3)CC1)N(C(=O)/C=C/c1ccccc1OC(F)(F)F)CC2 | 2.32 | 5.04 | 3.58
13 | O=C(CCN(Cc1ccco1)c1nc(-c2ccc(F)cc2)nc2ccccc12)NC1CC1 | 4.96 | 1.65 | 9.67
14 | N=C(Nc1nc(-c2ccccn2)cc2ccccc12)c1cccc(Cl)c1 | 50.7 | 48.7 | 18.1
15 | O=c1cnc2ccc(F)cc2n1CCN1CCC(NCc2cc(-c3ccccc3)cs2)CC1 | 28.4 | 32.4 | 48.5
16 | COCCNCc1ccc(-c2cccc(CN(C(=O)NCCc3ccccc3)C3CCN(Cc4ccccc4)CC3)c2)cc1 | 1.13 | -0.26 | -1.5
17 | Fc1ccc2[nH]c(-c3cccc(-c4cccc(CN5CCN(c6ccncc6)CC5)c4)c3)nc2c1 | 0.24 | 1.73 | 0.3
